# Data: PubChem BioAssay AID1532 (PCMD, 2009)
# Out of some 110,000 compounds screened, about 420 (0.38%) were called active. Cut-off read from the data, not from the text of the source: active = inhibition above about 30% (passing the limit was not always enough); inconclusive = no clear call, values can overlap the other calls. This excerpt belongs to a sample that is enriched for actives.
# System: RmlC (dTDP-4-dehydrorhamnose 3,5-epimerase) and RmlD (dTDP-4-dehydrorhamnose reductase), coupled enzyme assay
# Assay: RmlC and RmlD coupled enzyme inhibitors, primary screen, biochemical, 384-well, compound mixtures, retest (AID 1532)
# Conditions: 384-well mixture HTS, at 5.5 µM, stronger effect = higher value
# [1] = measured here: mean retest inhibition
compound,measurement,setting,value
CC1(C)S[C@@H]2[C@H](NC(=O)COc3ccccc3)C(=O)N2C1C(=O)OCc1ccccc1 (stereo partly specified),inhibition,,5.36% (inactive)
CN1CCN(C(CNS(=O)(=O)c2cccs2)c2cccnc2)CC1 (stereo unspecified),inhibition,,-1.39% (inactive)
CNC(=O)c1[nH]cnc1C(=O)N[C@@H](CC(C)C)C(=O)OCc1ccccc1,inhibition,,1.9% (inactive)
COc1ccc(CN2CC[C@H]3C=CC[C@@H](C(=O)N4CCOCC4)[C@H]3C2=O)cc1OC,inhibition,,7.97% (inactive)
CC(C)(C)CN1C(=O)C(=O)NC[C@H]1Cc1cccc2ccccc12,inhibition,,-1.48% (inactive)
C/C=C\C=C\C(=O)N1CC2(CC(c3cccc(NC(=O)/C(C)=C\C)c3)=NO2)C[C@H]1C(N)=O (stereo partly specified),inhibition,,-0.91% (inactive)
CC(=O)Nc1ccc(-c2cn3cccnc3n2)cc1,inhibition,,102% (active)
same,inhibition,[1],156%
COc1cccc(-c2nnc(N(C)C(=O)c3ccno3)s2)c1,inhibition,,11.7% (inactive)
COC(=O)Cc1cc(=O)oc2c(C)c(O)ccc12,inhibition,,115% (active)
same,inhibition,[1],108%
O=C(O)C1=C[C@H](c2cccs2)C[C@H](OCCCCO)O1,inhibition,,5.69% (inactive)
CC(=O)Nc1ccc(NC(=O)c2sc3nc4c(c(-c5ccc(C)cc5)c3c2N)CCC4)cc1,inhibition,,47.9% (active)
same,inhibition,[1],82.8%
CCO[C@@H]1OC(C(=O)NC2CC2)=C[C@H](C)[C@H]1CCCO,inhibition,,-10.3% (inactive)
O=C1N[C@@H](Cc2ccccc2)C(=O)N2[C@@H]3N(S(=O)(=O)c4ccc(F)cc4)c4ccccc4[C@]3(Br)C[C@@H]12,inhibition,,-18.2% (inactive)
CC(=O)Nc1cccc(-c2cnc3ccccc3n2)c1,inhibition,,13.8% (inactive)
COc1ccc(C(CC(=O)N2CCN(c3ccccc3)CC2)c2c(O)cc(OC)cc2OC)cc1 (stereo unspecified),inhibition,,0.73% (inactive)
C=CC1C(OC2OC(CO)C(O)C(O)C2O)OC=C(C(=O)OC)C1CC1CC(=O)CC(CC(=O)CCc2ccc(O)cc2)O1 (stereo unspecified),inhibition,,3.85% (inactive)
CCN1C(=O)N[C@@H](CCc2ccccc2)C(C(=O)OC)=C1C,inhibition,,4.12% (inactive)
Cc1ccc(-c2csc(NCCc3nc4cc(Cl)c(Cl)cc4n3CCOCCO)n2)cc1,inhibition,,7.32% (inactive)
C=CCNC(=O)c1csc(-c2ccccc2)n1,inhibition,,10.9% (inactive)
C=CCNc1nc(N)c(C(=C(C#N)C#N)c2ccccc2)s1,inhibition,"above what the read-out allows, likely interference",654% (active)
CCOC(=O)CN1C(=O)N[C@@H](c2ccc(Br)cc2)C(C(C)=O)=C1C,inhibition,,-1.77% (inactive)
COC(=O)c1c(C)cc(O)c(C)c1O,inhibition,,12% (inactive)
CC(C)(C)Oc1ccccc1Nc1nc(NCCO)nc(N2CCCC2)n1,inhibition,,-10.1% (inactive)
NC1=NC[C@@H](Cc2ccc(O)cc2)N1CC1CCCCC1,inhibition,,10.2% (inactive)
C=CCOC(=O)C1=C[C@@H](c2ccccc2)C[C@@H](OCc2ccc(CO)cc2)O1,inhibition,,4.95% (inactive)
CC[C@H](C)[C@@H](C(=O)N1CCNCC1)n1cc([C@@H](N)Cc2ccc(O)cc2)nn1,inhibition,,-30% (inactive)
CC1(c2nnc(-c3ccncc3)o2)CC(c2cccnc2)=NO1 (stereo unspecified),inhibition,,-44.9% (inactive)
O=C1CCC(=O)N(O)CCCCCNC(=O)CCC(=O)N(O)CCCCCNC(=O)CCC(=O)N(O)CCCCCN1,inhibition,,-1.74% (inactive)
Fc1ccc2nc(N3CCCCC3)sc2c1,inhibition,,-11.1% (inactive)
Fc1ccc2nc(Nc3nc4c(s3)CCCC4)sc2c1,inhibition,,35.3% (active)
same,inhibition,[1],127%
O=C(CCS(=O)(=O)c1ccccc1)Nc1nc2c(s1)CCCC2,inhibition,,-10.7% (inactive)
CCCCN1C(N)=NC[C@@H]1CC1CCCCC1,inhibition,,6.72% (inactive)
NC(=O)[C@H]1CC2(CC(c3cccc(NC(=O)[C@H]4CCC(=O)N4)c3)=NO2)CN1C(=O)c1ccccc1C(=O)c1ccccc1 (stereo partly specified),inhibition,,20.3% (inactive)
Cc1cccc(NC(=S)NCc2ccc3[nH]c4c(c3c2)CCCC4)c1,inhibition,,-2.9% (inactive)
COc1ccc(SCCN2CCN(CC(C)C)CCC2=O)cc1,inhibition,,8.87% (inactive)
CCOC(=O)c1csc(NC(=O)c2ccc(S(=O)(=O)N3CCCC3)cc2)n1,inhibition,,96.7% (active)
same,inhibition,[1],82.9%
COc1ccc(C(=O)Nc2nc(-c3ccc(S(=O)(=O)N4CCOCC4)cc3)cs2)cc1,inhibition,,-26.7% (inactive)
CCOC(=O)CSc1nnc(NC(=O)c2cccc(S(=O)(=O)N3CCCC3)c2)s1,inhibition,,5.07% (inactive)
Cc1nc(-c2ccc(Cl)cc2)sc1C1(C)CC(c2ccccc2F)=NO1 (stereo unspecified),inhibition,,7.68% (inactive)
COC(=O)C1=C[C@@H](C(=O)OC)[C@@H]2C3=C(C(=O)[C@]2(C)NC(=O)c2ccccc2)[C@H](C)n2c(=O)n(C)c(=O)n2[C@@H]3C1,inhibition,,2.28% (inactive)
O=C(C1=C[C@H](c2ccc(C(F)(F)F)cc2)C[C@H](OCc2ccc(CO)cc2)O1)N1CCN(Cc2ccccc2)CC1,inhibition,,3.78% (inactive)
CCN1C(=O)N[C@@H](c2ccccc2)C(C(=O)OC)=C1C,inhibition,,-30% (inactive)
Cc1ccc(C)c(CSc2nc(-c3ccco3)nc3c2c(=O)n(C)c(=O)n3C)c1,inhibition,,4.13% (inactive)
C/C=C(/C)C(=O)Nc1cccc(C2=NOC3(C2)C[C@@H](C(N)=O)N(C(=O)C2(C)CC2)C3)c1 (stereo partly specified),inhibition,,4.45% (inactive)
NC(=O)C1=C[C@@H](c2csc3ccccc23)C[C@@H](OCc2ccc(CO)cc2)O1,inhibition,,19.8% (inactive)
CCCCCCCCCCCCN1[C@@H](CC(C)=O)c2cc(F)cc(F)c2S1(=O)=O,inhibition,,-11.3% (inactive)
COc1ccccc1C1=CC(=O)CCC1,inhibition,,7.57% (inactive)
CC1(C)C2CC[C@]3(C)C(CC=C4[C@@H]5C[C@@](C)(CO)CC[C@]5(C(=O)O)CC[C@]43C)[C@@]2(C)CC[C@@H]1O (stereo partly specified),inhibition,,9.9% (inactive)
NC(N)=NCCCc1cn(CC(=O)N2CCNCC2)nn1,inhibition,,-8.74% (inactive)
CCC(C)[C@@H](C(=O)N1CCNCC1)n1cc(CCCCN)nn1 (stereo partly specified),inhibition,,-10% (inactive)
NC(=O)c1sc2nc3c(c(-c4ccccc4)c2c1N)CCC3,inhibition,,-14.4% (inactive)
COc1ccc(-c2csc(N3CCN(Cc4ccc5c(c4)OCO5)CC3)n2)cc1,inhibition,,25.8% (inactive)
CC(C)(C)n1nc(Cc2cccc3ccccc23)c(C#N)c1N,inhibition,,-12.7% (inactive)
COc1ccc(C[C@H]2CN3C(=NC[C@H]3C)N2CCNC(=O)CCC2CCCCC2)cc1,inhibition,,6.01% (inactive)
CNC(=O)c1cc2c(ccc3ccccc32)oc1=N,inhibition,,52.7% (active)
same,inhibition,[1],155%
